The results in this text go back to PubChem BioAssay AID1347142 (National Center for Advancing Translational Sciences (NCATS), 2019).

Records with an inconclusive call do not appear. Unmarked numbers belong to inactive results. Activity calls are given as the source filed them. The call rests on the fitted dose curve; in most records, active means well fitted inhibition curve with a large enough effect; inconclusive means small, poorly fitted or top-dose-only effect; inactive means no such curve, though single readings can be large or run the other way.
Further: nearly all actives have a fitted effect of over 80% in size.
Potency means the concentration at half of the fitted maximal effect.
Wherever activity change, negative = inhibition is given: 0% is about no effect.

Sequence of N-terminal Xaa-Pro-Lys N-methyltransferase 1 (Homo sapiens) (Q9BV86 whole entry, looked up): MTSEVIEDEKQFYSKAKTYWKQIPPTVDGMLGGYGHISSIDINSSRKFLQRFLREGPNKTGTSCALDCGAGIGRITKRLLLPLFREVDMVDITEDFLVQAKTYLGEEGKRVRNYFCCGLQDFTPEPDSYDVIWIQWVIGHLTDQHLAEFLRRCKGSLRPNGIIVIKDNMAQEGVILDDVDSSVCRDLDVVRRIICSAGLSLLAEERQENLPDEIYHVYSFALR

This test concerns the target N-terminal Xaa-Pro-Lys N-methyltransferase 1 (Homo sapiens) (UniProt Q9BV86). Description: qHTS Assay for Inhibitors of N-terminal methyltransferase 1 (NTMT1): ThioGlo3 Assay Confirmatory Screen, Round 1. Conditions: NTMT1 SAHH-coupled ThioGlo3 fluorescence, 30 min; series mostly up to 56.8 µM; activity change, negative = inhibition: at the top concentration. In outline: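 Human NTMT1 at 125 nM was preincubated 1 min at room temperature with compounds at various concentrations or 1 uM RCC1-6 control. Substrate mix (100 uM SAM, 10 uM SAHH, 15 uM ThioGlo3) was added, and fluorescence (Ex 340/Em 450 nm) was read at start and after 30 min, normalized to background.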
(In general: qHTS replaces the single test concentration by a dilution series.)
`C[S+](CC[C@H](N)C(=O)O)C[C@H]1O[C@@H](n2cnc3c(N)ncnc32)[C@H](O)[C@@H]1O` (stereo partly specified): the Potency entry is “inactive”.
In the case of `Nc1ncnc2c1ncn2[C@@H]1O[C@H](COP(=O)(O)OP(=O)(O)OP(=O)(O)OP(=O)(O)OC[C@@H]2O[C@H](n3cnc4c(N)ncnc43)[C@@H](O)[C@H]2O)[C@@H](O)[C@H]1O`, the “activity change, negative = inhibition” value was -8.61%.
Take `COc1cc2c(NC3CCN(C(C)C)CC3)nc(N3CCC(N4CCCC4)CC3)nc2cc1OCCCN1CCCCC1`: the Potency was 24.1 µM (active).
With `Nc1ncnc2c1ncn2[C@@H]1O[C@H](COP(=O)(O)OP(=O)(O)CP(=O)(O)O)[C@@H](O)[C@H]1O`, the “activity change, negative = inhibition” value is 3.29%.
In the case of `COc1cc2nc(N3CCCN(C)CC3)nc(NC3CCNCC3)c2cc1OC`, the Potency was 21.5 µM (active).
With `COC(=O)c1ccc2c(c1)nc(NC(=O)c1ccccc1)n2CCCc1ccccc1`, the “activity change, negative = inhibition” value is 380%.
Take `COc1cc2nc(N3CCOCC3)nc(NC3CCN(Cc4ccccc4)CC3)c2cc1OC`: the Potency was 27.1 µM (active).
Still for that read-out and setting: to `COc1cc2nc(N3CCN(C)CC3)nc(NC3CCCCC3)c2cc1OC` belongs 27.1 µM (active); to `COc1cc2c(NC3CCN(C(C)C)CC3)nc(N3CCCN(C)CC3)nc2cc1OCCCN1CCCCC1`, 24.1 µM (active); to `COc1cc2nc(N3CCN(C)CC3)nc(NC3CC3)c2cc1OC`, 27.1 µM (active).
As for `COc1cc2nc(N3CCN(C(C)=O)CC3)nc(NC3CC3)c2cc1OC`, the Potency is 21.5 µM (active).
Still for that read-out and setting: the value for `COc1cc2c(NC3CCN(C)CC3)nc(N3CCCN(C)CC3)nc2cc1OCCCN1CCCCC1` was 24.1 µM (active).
In the case of `CCN(c1cc(C#CCN2CCOCC2)cc(C(=O)NCc2c(C)cc(C)[nH]c2=O)c1C)C1CCC(N(C)CCOC)CC1` (stereo unspecified), the “activity change, negative = inhibition” value was 1.3%.
As for `CNc1ncnc2c1ncn2[C@H]1C[C@H](O)[C@@H](CO)O1`, the “activity change, negative = inhibition” value was -0.37%.
On the same count and under the same terms, the value for `CSc1ncnc2c1ncn2C1OC(CO)C(O)C1O` (stereo unspecified) was 10.2%.
In the case of `COc1cc2c(NC3CCN(C)CC3)nc(N3CCCN(C)CC3)nc2cc1OCCCCCN(C)C`, the Potency is 24.1 µM (active).
Consider `COc1cc2c(NC3CCN(C(C)C)CC3)nc(N3CCCN(C)CC3)nc2cc1OCCCN1CCCC1`, for which the Potency is 24.1 µM (active).
Turning to `COc1cc2c(NC3CCN(C)CC3)nc(N3CCCN(C)CC3)nc2cc1OCCCN(C)C`, the Potency is 27.1 µM (active).
Still for that read-out and setting: the value for `CCCCC#Cc1nc(NC)c2ncn([C@@H]3O[C@H](CO)[C@@H](O)C3O)c2n1` (stereo partly specified) was 8.57 µM (active).
As for `COc1cc2c(NC3CCN(C)CC3)nc(N3CCCCC3)nc2cc1OCCCN(C)C`, the “activity change, negative = inhibition” value is 1400%.
`Nc1ncnc2c1[nH]c(=S)n2C1OC(CO)C(O)C1O` (stereo unspecified): the Potency is 17.1 µM (active).
Still for that read-out and setting: to `COc1cc2nc(N3CCCN(C)CC3)nc(NC3CCOCC3)c2cc1OC` belongs 24.1 µM (active); to `Nc1nc(F)nc2c1ncn2[C@@H]1O[C@H](CO)[C@@H](O)[C@@H]1O`, “inactive”.
As to `COc1cc2nc(N3CCN(C)CC3)nc(N3CCN(C(C)=O)CC3)c2cc1OC`, the Potency was 21.5 µM (active).
For `Nc1ncnc2c1nc(Br)n2C1OC(CO)C(O)C1O` (stereo unspecified), the “activity change, negative = inhibition” value was -4.56%.
Turning to `COc1cc2c(NC3CCN(C(C)C)CC3)nc(N3CCCN(CC4CCCCC4)CC3)nc2cc1OCCCN1CCCC1`, the Potency is 24.1 µM (active).
Turning to `COc1cc2nc(N3CC[C@H](N(C)C)C3)nc(NC3CC3)c2cc1OC`, the “activity change, negative = inhibition” value is 15.8%.
`COc1cc2nc(N3CCCN(C)CC3)nc(NC3CCN(C)C3)c2cc1OC` (stereo unspecified): the Potency is 24.1 µM (active).
Turning to `CSc1nc(N)c2ncn([C@@H]3O[C@H](COP(=O)(O)OP(=O)(O)OP(=O)(O)O)C(O)[C@H]3O)c2n1` (stereo partly specified), the Potency is 21.5 µM (active).
For the compound `Nc1nc(Cl)nc2c1ncn2[C@@H]1O[C@H](COP(=O)(O)OP(=O)(O)OP(=O)(O)O)C(O)[C@H]1O` (stereo partly specified), the Potency was 21.5 µM (active).
On the same count and under the same terms, to `COc1cc2c(NC3CCN(C)CC3)nc(N3CCCN(C)CC3)nc2cc1OCCCCCCN(C)C` belongs 24.1 µM (active).
In the case of `Nc1nc(Cl)nc2c1ncn2[C@@H]1O[C@H](COP(=O)(O)OP(=O)(O)OP(=O)(O)O)[C@@H](O)[C@H]1O`, the “activity change, negative = inhibition” value was -20.5%.
On to `COc1cc2c(NC3CCN(C)CC3)nc(N3CCCN(C)CC3)nc2cc1OCCN(C)C`, for which the Potency was 21.5 µM (active).
The same measure, in the same setting: the value for `COc1cc2c(NC3CCN(C(C)C)CC3)nc(N3CCCN(c4ccccc4)CC3)nc2cc1OCCCN1CCCC1` was 17.1 µM (active).
In the case of `Nc1ncnc2c1ncn2C1C[C@H](O)[C@@H](CO)O1` (stereo partly specified), the “activity change, negative = inhibition” value was -9.06%.
`COc1cc2nc(N3CCN(C)CC3)nc(NC3CCN(Cc4ccccc4)CC3)c2cc1OC`: the Potency is 24.1 µM (active).
